From PubChem BioAssay (NCI)
The panel holds about 83,000 compounds, 20% with a hit somewhere; the sample as a whole holds those more often.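 Values shown are percent growth following 48 h exposure of cells in 96-well plates to a single concentration of compound; below 10 was considered active.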 A number with no mark means an inactive call. Active and inactive are the calls of the source.

What was measured:
Assay in all cases: NCI-60 one-dose screen, 48 h (100 = growth as untreated, 0 = no growth, -100 = all killed)
Conditions in all cases: 10 µM unless noted
[1] = system: HCT-15 colon
[2] = system: HT29 colon
[3] = system: SNB-75 CNS
[4] = system: SNB-19 CNS
[5] = system: U251 CNS
[6] = system: PC-3 prostate
[7] = system: SK-MEL-5 melanoma
[8] = system: UACC-62 melanoma
[9] = system: LOX IMVI melanoma
[10] = system: SK-MEL-28 melanoma
[11] = system: SK-MEL-2 melanoma
[12] = system: EKVX NSCLC
[13] = system: SN12C renal
[14] = system: UO-31 renal
[15] = system: TK-10 renal
[16] = system: ACHN renal
[17] = system: CAKI-1 renal
[18] = system: A498 renal
[19] = system: CCRF-CEM leukemia
[20] = system: MOLT-4 leukemia

Row | Structure (SMILES) | growth [1] | growth [2] | growth [3] | growth [4] | growth [5] | growth [6] | growth [7] | growth [8] | growth [9] | growth [10] | growth [11] | growth [12] | growth [13] | growth [14] | growth [15] | growth [16] | growth [17] | growth [18] | growth [19] | growth [20]
1 | O=C(CN1CCN(c2cc(=O)n(-c3ccccc3)c3ccccc23)CC1)Nc1ccc(F)cc1 | 69.2% | 81% | 77.2% | 77.3% | 80.2% | 64.6% | 16.9% | 55.3% | 67.4% | 86.2% | 87.9% | 48.7% | 77.7% | 40.6% | 73.1% | 65.4% | 63.7% | 53.6% | 70% | 44.4%
2 | CCNC(=O)Oc1ccc(/C(=C(/C)c2ccccc2)c2ccc(OCCN3CCCCCC3)cc2)cc1 | 3.38% (active) | -14.2% (active) | -0.681% (active) | 12.7% | -44.6% (active) | 13.1% | -94.7% (active) | 16.5% | -14.8% (active) | -41.8% (active) | -30% (active) | 52.4% | 26.4% | -20.3% (active) | 66.5% | 18.9% | 8.75% (active) | 26.6% | 7.24% (active) | 2.51% (active)
3 | CCCCCc1ccc(S(=O)(=O)Nc2cccc(-c3csc(NC(=O)CCCCCN4CCN(CCO)CC4)n3)c2)cc1 | 43.1% | 11.4% | 98.5% | 85.9% | 65.8% | 68.1% | 66.1% | 87.6% | -60.3% (active) | 71.1% | 105% | 81% | 85.2% | 88.4% | 127% | 99.4% | 95.3% | 76.8% | 46.7% | 14.7%
4 | Cc1ccc(-n2cc(/C=C/C(=O)c3ccc(O)cc3)c(-c3ccc(S(C)(=O)=O)cc3)n2)cc1 | 26% | 28.6% | 87.5% | 75.6% | 72.3% | 69.9% | 61.7% | 59.6% | 41.9% | 82.3% | 101% | 91.4% | 63.5% | 76.4% | 117% | 67.7% | 73.4% | 99.2% | 48.8% | 34.8%
5 | CCNC(=O)N1CCc2cc(OC)c(OCCc3ccc(OC)c(N)c3)cc2C1c1cc(C)c(C)cc1C (stereo not given) | 14.7% | 21.9% | 22.1% | 34.6% | 28.4% | 36.7% | 27.7% | 23.1% | 7.03% (active) | 44.7% | 33.2% | 58.3% | 39.4% | 38.4% | 68% | 32.5% | 30.1% | 20% | 46.7% | 32.3%
6 | CN(C)CCN(C)c1ccc2ncc(C#Cc3cncc(C(=O)Nc4ccc(CN5CCN(C)CC5)c(C(F)(F)F)c4)c3)n2n1 | -25.2% (active) | -66.1% (active) | 47.9% | -11.3% (active) | 64.1% | 65.2% | 96.4% | 93% | -89% (active) | 105% | 84.5% | 86.9% | 36.1% | 68.7% | 134% | 47.2% | 58.1% | 112% | 7.73% (active) | 3.55% (active)
7 | CCC(CC)N1C(=O)/C(=c2\sc3n(c2=O)NC2C(N=3)N(CC)C(=O)N2CC)c2ccccc21 (stereo not given) | 34.5% | 44.7% | 67.9% | 71.4% | 58.9% | 43.9% | 55.6% | 39.9% | 39.3% | 57% | 101% | 59.6% | 56% | 54.4% | 127% | 50.4% | 50.8% | 52.3% | 55.3% | 59.8%
8 | CC[C@@H](CO)Nc1ccc2ncc(C#Cc3cncc(C(=O)Nc4ccc(CN5CCN(C)CC5)c(C(F)(F)F)c4)c3)n2n1 | -33.4% (active) | -51% (active) | -83.5% (active) | -20% (active) | -87.8% (active) | -21.1% (active) | -96.4% (active) | -34.5% (active) | -95.3% (active) | -43.4% (active) | -93.2% (active) | -9.99% (active) | -55.4% (active) | -85.9% (active) | -53.5% (active) | -91.4% (active) | -82.8% (active) | -98.8% (active) | 7.24% (active) | 3.44% (active)
9 | NC(N)=Nc1ccc(Oc2cccc(Nc3ccc(Cl)c(C(F)(F)F)c3)c2)cn1 | -63.5% (active) | -39.2% (active) | 20.3% | -77% (active) | -82.2% (active) | -89.4% (active) | 26.7% | -78.3% (active) | -83.8% (active) | -28.6% (active) | -17.7% (active) | -58.5% (active) | -84.4% (active) | 43.3% | 23.2% | 3.16% (active) | -6.78% (active) | -7.17% (active) | -7% (active) | -39% (active)
10 | Cc1ccc(C2=Nn3c(nnc3-c3ccccc3)SC2)cc1 | 23% | 4.8% (active) | -4.24% (active) | 31.4% | 25.5% | 35.2% | 21.5% | 41.4% | 49% | 76.2% | -14.8% (active) | 39.3% | 47.5% | 43.1% | 48.3% | 52.1% | 34.4% | -12.4% (active) | 23.6% | 44.4%
11 | NC(N)=Nc1ccc(Oc2cccc(NC(N)=Nc3ccc(Br)c(C(F)(F)F)c3)c2)cc1 | 83.1% | 40.1% | 62.5% | 10.2% | 21.4% | 4.3% (active) | 36.8% | 44.2% | -58.9% (active) | 64.1% | 83.2% | 59.3% | 24.5% | 89.3% | 65.3% | 92.9% | 72% | 48.4% | 53.3% | 49.3%
12 | O=C(CSc1nnc(-c2ccc(Cl)cc2)n1-c1ccccc1)Nc1ccc(Br)cc1 | 67% | 21.3% | -33.7% (active) | 35% | -51.8% (active) | 13.5% | 31.2% | 20.2% | -54.5% (active) | 33.4% | 80.9% | 24.9% | -42.9% (active) | -19.4% (active) | -55.7% (active) | -81.9% (active) | -53.6% (active) | -60.8% (active) | 41% | 61.1%
13 | O=S(=O)(NCCCNc1nccc(-c2[nH]c(-c3ccccc3)nc2-c2ccc(Cl)c(O)c2)n1)c1ccc(Br)cc1 | 13.9% | 39.7% | 73.6% | 49% | 30.7% | 27.1% | 0.46% (active) | 13.2% | 21.6% | 17.3% | -22.4% (active) | 44.2% | 37.5% | 36.8% | 66.6% | 24.2% | 33.6% | 65.4% | 21.5% | 22.8%
14 | CC(c1ccccc1)N1CSc2nc3ncncc3n2C1 (stereo not given) | 37.3% | 30.4% | 51.5% | 99.5% | 70.6% | 42.4% | 49.3% | 20.6% | 10.1% | 96.9% | 57.2% | 84.8% | 68.8% | 47.6% | 42.6% | 45.2% | 27.2% | 85.8% | 23.1% | 18.2%
15 | COc1c(N2CC3CCCNC3C2)c(F)cc2c(=O)c(C(=O)N/N=C/c3ccc(F)cc3)cn(C3CC3)c12 (stereo not given) | 45.9% | 45.9% | 83.6% | 99.5% | 81.4% | 76.4% | 82.7% | 80.2% | 46.1% | 81% | 100% | 90% | 88.4% | 80.7% | 101% | 104% | 87.7% | 59.9% | 63.8% | 63.1%
